# PRC2 inh: EZH2 (human) methyltransferase inhibition | Q15910 | PRC2 H3K27 methylation, DELFIA TRF, 1 h | inhibition, % at 12.5 µM | actives 0.35% (n = 57,000);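 active = mean inhibition of replicates at least 50% and every single replicate also reaching 50%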;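 also: dimethyl H3K27 on biotinylated H3 21-44 peptide detected by antibody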
# Target sequence (Q15910 whole entry, looked up): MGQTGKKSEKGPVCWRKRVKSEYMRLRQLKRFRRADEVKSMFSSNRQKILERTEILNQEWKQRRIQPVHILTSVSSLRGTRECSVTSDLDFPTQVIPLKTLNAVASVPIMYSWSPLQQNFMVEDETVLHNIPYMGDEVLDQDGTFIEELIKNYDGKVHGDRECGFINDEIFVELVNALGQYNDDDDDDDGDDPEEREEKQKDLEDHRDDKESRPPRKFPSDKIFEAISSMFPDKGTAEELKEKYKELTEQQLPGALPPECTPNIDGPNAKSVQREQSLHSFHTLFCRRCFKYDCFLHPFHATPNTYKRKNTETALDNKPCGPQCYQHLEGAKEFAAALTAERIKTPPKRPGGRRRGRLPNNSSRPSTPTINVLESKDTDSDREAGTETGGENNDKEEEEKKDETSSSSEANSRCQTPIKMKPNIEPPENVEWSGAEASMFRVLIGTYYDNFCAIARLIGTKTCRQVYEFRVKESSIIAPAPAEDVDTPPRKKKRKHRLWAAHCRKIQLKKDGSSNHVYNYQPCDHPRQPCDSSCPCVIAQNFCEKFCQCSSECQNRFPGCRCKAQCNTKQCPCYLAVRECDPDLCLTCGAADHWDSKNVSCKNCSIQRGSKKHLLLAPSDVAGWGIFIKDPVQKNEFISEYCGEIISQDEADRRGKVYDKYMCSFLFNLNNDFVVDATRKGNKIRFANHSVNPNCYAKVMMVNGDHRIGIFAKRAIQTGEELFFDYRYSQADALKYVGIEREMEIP
# Numbers stand for hits; i = inactive. Shown is part of a subset that was picked to be rich in hits.
SMILES,PRC2 inh
COc1ccc(-c2cnc3c(c2)C(=O)N([C@@H](C)CO)C[C@@H](C)[C@H](CN(C)C(=O)C2CC2)O3)cc1,i
COc1c(OC2OC(CO)C(O)C(O)C2O)ccc(O)c1C(=O)OCc1ccccc1O[C@@H]1O[C@H](CO)[C@@H](O)[C@H](O)[C@H]1O (stereo not given in full),i
C[C@@H]1CN([C@H](C)CO)C(=O)c2cc(Br)cnc2O[C@H]1CN(C)CC1CCCC1,i
O=C(NO)c1cccc(C(=O)N/N=C/c2ccc3ccccc3n2)c1,i
C[C@@H]1O[C@@H](OCC2OC(OC3C(OC4C(Oc5c(-c6ccc(O)c(O)c6)oc6cc(O)cc(O)c6c5=O)OC(CO)C(O)C4O)OC(CO)C(O)C3O)C(O)C(O)C2O)[C@H](O)[C@H](O)[C@H]1O (stereo not given in full),i
Cc1ccccc1CN1C(=O)C(O)(CC(=O)c2ccncc2)c2cc(Cl)ccc21 (stereo not given),i
Oc1ccc([C@H]2Oc3cc(O)cc(O)c3C[C@H]2O)cc1,i
CN(C)/C=C/C=C1C(=O)CCCC1=O,53.6
Cc1ccc(NC(=O)CSc2nc(-c3ccccc3)cc(=O)[nH]2)cc1Cl,i
COc1ccc(NC(=O)CSc2n[nH]c(N)n2)cc1Cl,i
O=C1C[C@@H](c2ccc(O)cc2)Oc2cc(O)c([C@@H]3O[C@H](CO)[C@@H](O)[C@H](O)[C@H]3O)c(O)c21,i
Cc1ccccc1-c1nnc(SCC(=O)Nc2ccc(C(C)C)cc2)n1C,i
COc1ccc(NC(=O)CN(c2ccc(OC)c(Cl)c2)S(C)(=O)=O)cc1Cl,i
CC(C)=CCc1cc(O[C@@H]2O[C@H](CO)[C@@H](O)[C@H](O)[C@H]2O)cc(CC=C(C)C)c1C(O)C(=O)O (stereo not given in full),99
COc1cc(-c2oc3cc(O)cc(O)c3c(=O)c2OC2OC(CO)C(O)C(O)C2O)ccc1O (stereo not given),56
O=C1c2cccc3cccc(c23)N1Cc1ccc(F)cc1Cl,60
O=C(O)C[C@H]1CC[C@H](NC(=O)Nc2cc(F)ccc2F)[C@@H](CO)O1,i
O=C(CSc1nc2ccccc2[nH]1)Nc1ccc(I)cc1,i
N#CC(C#N)=C(N)/C(C#N)=C/c1cc(O)c(O)c(O)c1,i
COc1cccc(C#Cc2cnc3c(c2)C(=O)N([C@@H](C)CO)C[C@@H](C)[C@@H](CN(C)C(=O)C2CCCCC2)O3)c1,i
N#Cc1c(C(F)(F)F)cc(-c2cccs2)nc1SCC(O)COc1ccc(Cl)cc1 (stereo not given),i
CO[C@@H](CN(C)S(=O)(=O)c1ccc(C)cc1)[C@@H](C)CN(Cc1ccccc1Cl)[C@@H](C)CO,i
CC1C(=O)C23CC(O)C4C(C)(C(=O)OC5OC(CO)C(O)C(O)C5O)CCCC4(C)C2(O)CCC1C3 (stereo not given),i
CC1(C)CC[C@]2(C(=O)O)CC[C@]3(C)C(=CCC4[C@@]5(C)C[C@@H](O)[C@H](O)[C@@](C)(CO)C5CC[C@]43C)[C@@H]2[C@@H]1O (stereo not given in full),55
Oc1ccc(CCCCC(CCc2ccc(O)cc2)O[C@@H]2OC[C@@H](O)[C@H](O)[C@H]2O)cc1 (stereo not given in full),i
SMILES,PRC2 inh
O=C(CC(Sc1ccc(Cl)cc1)c1ccc(Cl)cc1)C1CC1 (stereo not given),53.4
COc1ccc(NC(=O)N[C@H]2C=C[C@@H](CC(=O)NCc3ccccn3)O[C@@H]2CO)cc1,i
C/C=C/[C@H](CC(=O)N1Cc2ccccc2C[C@H]1CO)[Si](C)(C)c1ccc(OC)cc1,56.7
O=C(CSc1nc(-c2ccccc2)cc(=O)[nH]1)Nc1cc(C(F)(F)F)ccc1Cl,64.5
O=C(C[C@H]1C[C@@H]2c3cc(NC(=O)C4CCOCC4)ccc3O[C@@H]2[C@H](CO)O1)NCc1ccc(Oc2ccccc2)cc1,i
COc1ccc(-c2nc(SCC(=O)Nc3cccc(Br)c3)n[nH]2)cc1,i
COc1ccccc1NC(=O)N[C@@H]1CC[C@@H](CCn2cc(-c3ccccc3)nn2)O[C@@H]1CO,i
Cc1ccc(NC(=O)C(=O)NCc2ccccn2)cc1C,i
COC(=O)C(CC#Cc1ccc2c(c1)[C@]1(C(=O)N2)[C@H](c2ccccc2OCCO)N2[C@H](c3ccccc3)[C@H](c3ccccc3)OC(=O)[C@H]2[C@@H]1C(=O)O)C(=O)OC,69
COC(=O)c1cc(NC(=O)COc2ccc(Cl)cc2C)cc(C(=O)OC)c1,i
C/C=C1\[C@H](O[C@@H]2O[C@H](CO)[C@@H](O)[C@H](O)[C@H]2O)OC=C(C(=O)OC)[C@H]1CC(=O)OC,i
O=C(CSc1ncnc2scc(-c3ccccc3)c12)c1ccccc1,i
C[C@H](CO)N1C[C@H](C)[C@@H](CN(C)C)Oc2cc(C#CC3(O)CCCC3)ccc2S1(=O)=O,i

# Bioassay records as filed in PubChem.
